Key:
Assay in all cases: PBM binding z-score (relative to random genomic background probes); higher = stronger binding; sequences stand for … in GC…GCGATTGACAGCGTAGAATGAAGG
[1] = system: FXR:RXRa (NR concentration 270 nM, RXRa partner concentration 90 nM)
Outline: (§1)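 Each nuclear receptor dimer, without ligand, was incubated for 1 h on custom Agilent 4×180K protein-binding microarrays. Binding was detected with antibodies against each partner (one per run), and scanned fluorescence was regression-normalized. The binding z-scores are referenced to random human genomic background probes.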

[2] = system: LXRa:RXRa (NR concentration 270 nM, RXRa partner concentration 90 nM)
Outline: as §1

[3] = system: LXRa homodimer (NR concentration 270 nM)
Outline: as §1

[4] = system: LXRb:RXRa (NR concentration 270 nM, RXRa partner concentration 90 nM)
Outline: as §1

[5] = system: LXRb homodimer (NR concentration 270 nM)
Outline: as §1

[6] = system: PPARa:RXRa (NR concentration 270 nM, RXRa partner concentration 90 nM)
Outline: as §1

[7] = system: PPARg:RXRa (NR concentration 180 nM, RXRa partner concentration 90 nM)
Outline: as §1

[8] = system: PPARg:RXRa 270nM:90nM, anti-RXR (NR concentration 270 nM, RXRa partner concentration 90 nM)
Outline: as §1

[9] = system: PPARg:RXRa 30nM:10nM, anti-RXR (NR concentration 30 nM, RXRa partner concentration 10 nM)
Outline: as §1

[10] = system: PPARg:RXRa 90nM:30nM, anti-RXR (NR concentration 90 nM, RXRa partner concentration 30 nM)
Outline: as §1

Sequence | PBM binding z-score [1] | PBM binding z-score [2] | PBM binding z-score [3] | PBM binding z-score [4] | PBM binding z-score [5] | PBM binding z-score [6] | PBM binding z-score [7] | PBM binding z-score [8] | PBM binding z-score [9] | PBM binding z-score [10]
CCTACTGGGCCACGAATGGTCATTGATTCAGTGA | -0.465 | -0.465 | -0.579 | -0.606 | -1.07 | 0.398 | 1.18 | 1.19 | -0.142 | 0.398
TCTTTTAGATCAACAGGAGGTTAAGAAAGATCGA | 1.27 | 1.43 | 0.248 | 1.57 | 0.898 | 1.55 | 0.2 | 2.27 | 3.57 | 3.17
AATACAGGGTCATCGTAGGCCAGGGTACGCACAG | 7.02 | 6.11 | 2.59 | 4.52 | 1.33 | 5.71 | 6.91 | 6.06 | 2.54 | 4.9
CCTACGGGGCCAAAAAGGTCATTGATGCCGATAA | 3.94 | 4.35 | 2.76 | 4.36 | 0.0213 | 4.67 | 1.63 | 2.97 | 0.7 | 1.77
CGTCCAAGGTCAAGGTCAGTGATAGAGACTCGAA | 7.73 | 5.59 | 1.52 | 4.55 | 0.758 | 6.02 | 6.2 | 6.15 | 2.73 | 4.98
GGTACGAGGGCATTCGAGTTGATAGCATGGCGAT | 1.45 | 1.69 | -0.269 | 0.123 | -0.742 | 0.926 | 0.726 | 0.262 | -0.638 | 0.0723
AGAATGAGGTTTCCAAAGATCAGGGAAACGCTTG | -0.506 | -0.535 | -0.424 | -0.463 | -0.489 | -0.139 | 0.377 | -0.265 | -0.17 | -0.215
GCTGCTAGGTCCGGTTGGTCAGCTAACGGGTACG | -0.467 | -0.521 | -0.707 | -1.05 | -0.916 | -0.619 | -0.571 | -0.342 | -0.72 | -0.851
ACTAGCAGGCCAAGTTTGGGTAACTCAAACAAAG | -0.442 | -0.634 | -0.575 | -0.304 | -0.8 | -0.339 | -0.414 | -0.541 | -0.687 | -0.687
GCTCGGAGGACAAGGTCAGAGCCTTGTCCGTAGA | 2.67 | 2.08 | -0.456 | 1.59 | -0.419 | 2.91 | 0.887 | 2.22 | -0.306 | 1.23
AGAACGAGGGCACGCTGAGTTGATAGCCGAGTAG | 0.799 | 0.509 | -0.574 | 0.154 | -0.961 | 2.17 | 2.04 | 1.7 | -0.0721 | 0.936
ATATGTAGGTTAAGGGTCTTTCAGGTTGGTTCGC | 1.3 | 1.7 | 0.812 | 1.77 | 0.832 | 4.62 | 8.46 | 8.05 | 6.71 | 8.67
TAGACTAGGTCATTGGGCCAGTATAGTACGCATC | 3.51 | 2.61 | 0.548 | 1.56 | 0.785 | 3.89 | 5.62 | 5.24 | 2.45 | 4.58
ATCGAAAGGTCCAGGTGAGTATAGAGAAAGGGAA | 0.612 | 0.816 | 0.0552 | 0.22 | 0.494 | 0.594 | 0.347 | 0.503 | 0.287 | 0.512
CCGACTGGGGTAGAAAGGTTACCATACCATCCGG | 0.17 | 0.786 | -0.133 | 1.06 | -1.02 | 2.58 | 2.04 | 3.63 | 1.08 | 3.32
AGTCAAAGTTCAGGACGAGGTTACGTAAAGCACG | 4.83 | 4.65 | 2.06 | 2.7 | 0.273 | 3.73 | 5.02 | 4.89 | 2.32 | 4.2
TCATATAGGTAAAGGTGAACGTCGAACGATATGA | 1.01 | 1.27 | -0.125 | 1.25 | -0.0636 | 3.18 | 4.94 | 4.76 | 4.7 | 5.08
ATATGTAGGTTAAGGGTCATTCTGGTTGGTTCGC | 5.42 | 4.75 | 3.48 | 4.51 | 1.56 | 6.65 | 11.4 | 9.66 | 10.5 | 11.5
CCTTACGGGACAAGGTTATAGCACGGGTGGTACG | 0.441 | 0.693 | -0.25 | 0.134 | -0.233 | 1.02 | 1.08 | 0.756 | 0.00492 | 0.323
TGAATGAGGTTATAAGATCAGGTAACGTTGCAAA | 1.34 | 1.33 | -0.261 | 1.28 | 0.248 | 2.76 | 1.42 | 1.99 | 1.02 | 1.46
AGTCAAAGTTCGTCTAGGTAACGTAAGATATGCT | 1.46 | 1.16 | 0.363 | 0.787 | -0.0526 | 1.84 | 2.79 | 3.39 | 1.44 | 2.71
GCTTACGGGTCAAACGTTATAGCATGAATAGAAT | 6.35 | 4.13 | -0.166 | 4.02 | 0.282 | 5.72 | 6.02 | 6.15 | 2.96 | 5.31
AGAATGAGGTTACCAAAAATCAGGGAAACGCTTG | 1.63 | 2.73 | -0.193 | 1.54 | -0.426 | 3.2 | 2.49 | 2.98 | 0.857 | 2.25
ATACCAAGGTGATCGTGAGGTCGTTGAGACTAAC | 1.86 | 1.27 | 0.536 | 0.968 | 0.251 | 1.55 | 0.356 | 0.352 | -0.174 | -0.0872
TCTTGTAGAGCAATAGAGGTTAAGAAAGTGCGCT | 0.316 | 2.34 | 0.104 | 1.18 | -0.745 | 1.92 | 0.157 | 1.31 | 1.69 | 1.55

Sequence | PBM binding z-score [1] | PBM binding z-score [2] | PBM binding z-score [3] | PBM binding z-score [4] | PBM binding z-score [5] | PBM binding z-score [6] | PBM binding z-score [7] | PBM binding z-score [8] | PBM binding z-score [9] | PBM binding z-score [10]
TCATTTAGGTAATACAGGTGAAAGTCGGCATCTA | 1.6 | 1.41 | 0.774 | 1.47 | 1.18 | 2.02 | 0.962 | 2.92 | 4.52 | 3.72
ATCGAAAGGTCGAGGGTGAGTATACCCACCCGAA | 4.29 | 3.45 | 0.143 | 2.57 | 0.248 | 4.67 | 3.72 | 4.25 | 1.3 | 3.04
TAGCGTAGGTCAGATCGGGCCAGTATACGCTATA | 2.62 | 1.36 | -0.421 | 0.809 | -0.55 | 1.99 | 0.602 | 0.725 | 0.0137 | 0.225
TGAATGAGGTTCAAGATCAGGGAACGTGGCGTCG | 0.995 | 0.96 | -0.757 | 0.185 | -0.0166 | 1.76 | 0.831 | 1.62 | 0.424 | 1.14
ACTAGTTGGTCAGCTGAGGTCATACACAATTCGG | 3.84 | 3.45 | 3.44 | 3.54 | 1.09 | 3.52 | 1.43 | 1.72 | 0.448 | 1.14
GCTTGTAGGTCAAGGTTAAGAAAGACTAAGCTAA | 5.3 | 4.01 | 0.371 | 3.16 | 0.186 | 5.37 | 9.1 | 7.63 | 6.21 | 7.79
ATCGAAAGGTCGACGAGCTGAGTATACACCGTTT | 4.14 | 3.16 | 0.028 | 2.59 | 0.389 | 4.22 | 2.33 | 2.87 | 1.17 | 1.72
GCTTACGGGTCAAAGGTTGTAGCATGAATAGAAT | 7.18 | 4.99 | 0.175 | 4.72 | 0.259 | 6.6 | 9.83 | 8.57 | 7.45 | 9.31
TCGTATAGGTAAAAGGTGAAAGTCGGTGTGGTAA | 1.99 | 2.05 | 0.453 | 2.23 | 0.0721 | 4.51 | 6.49 | 7.01 | 6.31 | 7.11
GCGGCTGGGGCATCAGCAGGTTACCATAACTTAA | -0.5 | -0.215 | -0.622 | 0.239 | -0.602 | 0.602 | -0.0151 | -0.415 | -0.593 | -0.53
CCAGACAGGTGGGAAGGTAACTCAGCCTCGATTA | -0.208 | -0.246 | 0.289 | 0.0174 | -0.794 | 0.0187 | 0.131 | -0.544 | -0.249 | -0.529
ATCTCTAGCTAACAAGTTCAGTGAAAGAGAGGAC | 0.604 | 0.71 | 0.538 | 0.504 | 0.838 | 0.381 | 0.2 | -0.0606 | 0.335 | 0.17
TGAATGAGGTTATAAGATCAGGGACCGTTGCAAA | 1.45 | 1.26 | 0.0374 | 1.01 | -0.286 | 2.6 | 1.45 | 2.32 | 0.865 | 1.63
CGAACTAGGTCATGCAGGACAGTGAATACATTGA | 3.87 | 2.17 | 0.149 | 1.88 | -0.2 | 4.66 | 7.65 | 6.21 | 3.69 | 5.66
ATACGTAGGTTAGCTGGGGTCATTCAGACTAGGC | 5.03 | 5.91 | 2.24 | 4.72 | 0.757 | 4.24 | 1.72 | 2.91 | 0.452 | 1.55
ACAGACAGGTGAGTTAAGGTAACTCAGCTGGACG | 0.488 | -0.196 | -0.499 | -0.279 | -0.347 | 0.226 | 0.637 | 0.279 | 0.254 | 0.0651
TCTAGTTGGTCAGAGGTCACACACTCGAAATGCG | 4.94 | 4.85 | 3.21 | 4.9 | 1.13 | 5.55 | 9.31 | 8.56 | 7.99 | 9.17
CTTAGCAGGCCAGGGTCACTCAAGCATTTCGCTT | 2.22 | 1.69 | -0.276 | 2.19 | -0.331 | 3.33 | 0.864 | 1.93 | -0.113 | 1.06
ATGTCTAGGTAACAAGTTCAGTGAAAGAGAGGAC | 0.658 | 0.774 | 0.395 | 0.727 | 0.845 | 1.28 | 1.06 | 1.07 | 0.33 | 1.12
CCTACTGAGCCATTCAGAGGTCATTGATCATATG | 2.84 | 4.67 | 6.83 | 3.88 | 1.24 | 3.63 | 0.797 | 1.84 | 0.239 | 1.39
CAAACTAGGTCATAGAGGTCAAAGTCCGTGCGTA | 7.25 | 6.71 | 8.36 | 6.15 | 2.33 | 6.49 | 9.13 | 7.74 | 6.17 | 7.92
CCTAGTTGGTCAAGGTCACACTCGCTATAGGTAC | 3.95 | 3.53 | 2.41 | 3.43 | 0.997 | 3.86 | 2.85 | 3.32 | 1.24 | 2.41
GCTTGTAGAGCAAGGTTAAGAAAGACTAAGCTAA | -0.0313 | 0.442 | -0.567 | 0.174 | -1.28 | 1.5 | 1.41 | 2.77 | 0.817 | 2.03
GCAGACAGGTGTAACGCAGGTAACTCAGGGTGGC | -0.697 | -0.644 | -1.09 | -0.823 | -1.61 | -0.721 | 0.351 | -0.525 | -0.773 | -0.582

— the supplement of paper PMC6555819
